# Measurements: paper PMC7862700, “An all-to-all approach to the identification of sequence-specific readers for epigenetic DNA modifications on cytosine”
# How the values were obtained:
# Assay in all cases: DAPPL (digital affinity profiling via proximity ligation, sequencing); 10 mM Tris-HCl pH 7.5, 50 mM NaCl, 1 mM DTT, 4% glycerol, room temperature, 30 min; GST-TFs on glutathione beads, 16-mer random dsDNA library, 0.1% formaldehyde crosslink after washing; high values mean tight binding
# FLI1 = biological target: T1, FLI1 (Homo sapiens, UniProt Q01543 1-452); details: protein: recombinant; tags: N-terminal GST; dsDNA, one strand shown
# T1 sequence: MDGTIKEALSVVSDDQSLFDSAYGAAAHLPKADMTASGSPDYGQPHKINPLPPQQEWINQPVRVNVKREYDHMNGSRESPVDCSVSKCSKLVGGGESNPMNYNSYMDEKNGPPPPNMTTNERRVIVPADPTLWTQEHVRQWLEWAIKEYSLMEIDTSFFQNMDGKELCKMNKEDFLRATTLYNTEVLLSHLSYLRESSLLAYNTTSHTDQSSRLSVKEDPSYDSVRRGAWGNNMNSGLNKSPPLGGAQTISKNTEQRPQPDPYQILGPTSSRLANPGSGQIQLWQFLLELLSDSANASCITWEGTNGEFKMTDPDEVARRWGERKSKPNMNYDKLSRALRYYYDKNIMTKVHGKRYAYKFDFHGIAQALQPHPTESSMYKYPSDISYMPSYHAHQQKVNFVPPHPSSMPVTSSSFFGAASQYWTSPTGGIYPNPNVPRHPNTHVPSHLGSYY
# How it was run: (§1)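 GST fusions of human transcription factors were expressed in yeast and captured with glutathione beads. Once given DNA barcodes and pooled alongside a tag-only sample, they were incubated for 30 min at room temperature with 200 nmole of a random double-stranded 16-mer DNA library in Tris/NaCl/DTT/glycerol buffer, then washed, crosslinked (0.1% formaldehyde), proximity-ligated, PCR-amplified and sequenced on an Illumina NextSeq500. The binding signal of each hexamer is its read frequency for a factor divided by its frequency for the tag-only sample.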
# ELK1 = biological target: T2, ELK1 (Homo sapiens, UniProt P19419 1-428); details: protein: recombinant; tags: N-terminal GST; dsDNA, one strand shown
# T2 sequence: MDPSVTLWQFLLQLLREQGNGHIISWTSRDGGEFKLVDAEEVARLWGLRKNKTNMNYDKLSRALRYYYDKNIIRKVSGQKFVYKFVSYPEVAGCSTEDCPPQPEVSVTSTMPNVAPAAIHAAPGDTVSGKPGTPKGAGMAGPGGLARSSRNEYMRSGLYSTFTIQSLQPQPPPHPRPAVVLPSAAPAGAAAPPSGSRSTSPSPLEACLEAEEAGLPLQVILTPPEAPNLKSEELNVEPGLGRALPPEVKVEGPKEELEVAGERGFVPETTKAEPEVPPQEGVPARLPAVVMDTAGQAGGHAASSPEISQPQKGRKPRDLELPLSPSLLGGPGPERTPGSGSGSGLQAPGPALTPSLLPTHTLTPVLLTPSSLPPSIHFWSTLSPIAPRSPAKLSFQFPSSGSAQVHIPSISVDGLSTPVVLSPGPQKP
# How it was run: as §1
# GABPA = biological target: T3, GABPA (Homo sapiens, UniProt Q06546 1-454); details: protein: recombinant; tags: N-terminal GST; dsDNA, one strand shown
# T3 sequence: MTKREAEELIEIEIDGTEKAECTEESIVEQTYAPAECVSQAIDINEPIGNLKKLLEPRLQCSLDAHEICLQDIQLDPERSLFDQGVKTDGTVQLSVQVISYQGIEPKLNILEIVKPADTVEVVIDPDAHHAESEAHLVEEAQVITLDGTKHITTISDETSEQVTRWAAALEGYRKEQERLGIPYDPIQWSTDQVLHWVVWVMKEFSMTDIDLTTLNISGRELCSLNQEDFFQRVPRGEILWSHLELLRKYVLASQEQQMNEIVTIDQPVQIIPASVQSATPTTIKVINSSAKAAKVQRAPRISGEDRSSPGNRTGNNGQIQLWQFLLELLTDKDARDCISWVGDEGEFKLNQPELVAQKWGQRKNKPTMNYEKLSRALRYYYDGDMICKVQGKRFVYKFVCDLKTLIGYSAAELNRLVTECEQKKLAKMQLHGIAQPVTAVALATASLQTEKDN
# How it was run: as §1
# ERG = biological target: T4, ERG (Homo sapiens, UniProt P11308 1-479); details: protein: recombinant; tags: N-terminal GST; dsDNA, one strand shown
# T4 sequence: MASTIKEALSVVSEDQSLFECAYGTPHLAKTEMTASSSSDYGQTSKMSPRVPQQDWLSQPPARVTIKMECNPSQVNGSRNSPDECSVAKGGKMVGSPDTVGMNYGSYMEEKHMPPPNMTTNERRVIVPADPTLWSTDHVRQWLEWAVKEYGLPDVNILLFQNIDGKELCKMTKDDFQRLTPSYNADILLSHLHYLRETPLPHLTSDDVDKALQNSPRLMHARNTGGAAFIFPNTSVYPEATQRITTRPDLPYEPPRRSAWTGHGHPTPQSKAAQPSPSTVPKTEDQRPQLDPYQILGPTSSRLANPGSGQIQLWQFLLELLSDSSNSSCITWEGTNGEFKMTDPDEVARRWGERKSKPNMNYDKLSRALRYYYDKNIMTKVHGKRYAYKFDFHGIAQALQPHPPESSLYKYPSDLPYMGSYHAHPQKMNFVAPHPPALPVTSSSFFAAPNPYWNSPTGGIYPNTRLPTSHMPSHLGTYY
# How it was run: as §1
# ELF1 = ELF1 (Homo sapiens, UniProt P32519 1-619); details: protein: recombinant; tags: N-terminal GST; dsDNA, one strand shown
# Sequence of ELF1 (P32519 whole entry): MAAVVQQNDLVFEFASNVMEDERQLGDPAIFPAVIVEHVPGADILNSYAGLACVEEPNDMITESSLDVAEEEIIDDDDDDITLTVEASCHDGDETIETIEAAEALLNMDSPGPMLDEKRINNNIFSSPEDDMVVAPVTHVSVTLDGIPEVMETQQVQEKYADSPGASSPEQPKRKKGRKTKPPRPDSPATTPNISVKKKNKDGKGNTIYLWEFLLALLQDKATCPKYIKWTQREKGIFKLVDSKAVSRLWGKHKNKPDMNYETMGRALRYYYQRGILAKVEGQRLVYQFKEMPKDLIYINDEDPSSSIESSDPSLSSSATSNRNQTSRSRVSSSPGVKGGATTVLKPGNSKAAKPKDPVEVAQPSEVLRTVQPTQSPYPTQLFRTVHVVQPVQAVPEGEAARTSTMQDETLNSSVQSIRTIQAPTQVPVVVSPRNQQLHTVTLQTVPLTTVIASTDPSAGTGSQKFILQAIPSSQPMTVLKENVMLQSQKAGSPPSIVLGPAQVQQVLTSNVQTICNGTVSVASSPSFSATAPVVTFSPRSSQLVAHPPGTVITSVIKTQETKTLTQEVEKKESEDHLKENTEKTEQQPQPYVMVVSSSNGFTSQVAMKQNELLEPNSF
# How it was run: as §1
# EHF = biological target: T5, EHF (Homo sapiens, UniProt Q9NZC4 1-300); details: protein: recombinant; tags: N-terminal GST; dsDNA, one strand shown
# T5 sequence: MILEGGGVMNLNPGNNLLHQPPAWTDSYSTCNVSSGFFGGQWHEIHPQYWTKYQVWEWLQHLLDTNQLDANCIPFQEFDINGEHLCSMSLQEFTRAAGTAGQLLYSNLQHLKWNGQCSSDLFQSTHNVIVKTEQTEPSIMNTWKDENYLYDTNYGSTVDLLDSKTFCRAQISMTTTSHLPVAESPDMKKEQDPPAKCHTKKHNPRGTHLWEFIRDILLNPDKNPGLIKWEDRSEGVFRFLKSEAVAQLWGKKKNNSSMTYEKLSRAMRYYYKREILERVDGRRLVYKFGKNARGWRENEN
# How it was run: as §1
# SPI1 = SPI1 (Homo sapiens, UniProt P17947 1-270); details: protein: recombinant; tags: N-terminal GST; dsDNA, one strand shown
# How it was run: as §1
# SPIB = SPIB (Homo sapiens, UniProt Q01892 1-262); details: protein: recombinant; tags: N-terminal GST; dsDNA, one strand shown
# Sequence of SPIB (Q01892 whole entry): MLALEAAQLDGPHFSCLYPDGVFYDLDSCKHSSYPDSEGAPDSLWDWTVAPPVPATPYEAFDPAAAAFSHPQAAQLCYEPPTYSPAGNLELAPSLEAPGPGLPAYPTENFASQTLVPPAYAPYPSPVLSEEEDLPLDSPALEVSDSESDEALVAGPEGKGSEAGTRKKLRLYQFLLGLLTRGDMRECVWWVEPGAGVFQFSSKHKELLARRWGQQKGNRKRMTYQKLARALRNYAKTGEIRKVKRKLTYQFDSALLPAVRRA
# How it was run: as §1
# ELK3 = biological target: T6, ELK3 (Homo sapiens, UniProt P41970 1-407); details: protein: recombinant; tags: N-terminal GST; dsDNA, one strand shown
# T6 sequence: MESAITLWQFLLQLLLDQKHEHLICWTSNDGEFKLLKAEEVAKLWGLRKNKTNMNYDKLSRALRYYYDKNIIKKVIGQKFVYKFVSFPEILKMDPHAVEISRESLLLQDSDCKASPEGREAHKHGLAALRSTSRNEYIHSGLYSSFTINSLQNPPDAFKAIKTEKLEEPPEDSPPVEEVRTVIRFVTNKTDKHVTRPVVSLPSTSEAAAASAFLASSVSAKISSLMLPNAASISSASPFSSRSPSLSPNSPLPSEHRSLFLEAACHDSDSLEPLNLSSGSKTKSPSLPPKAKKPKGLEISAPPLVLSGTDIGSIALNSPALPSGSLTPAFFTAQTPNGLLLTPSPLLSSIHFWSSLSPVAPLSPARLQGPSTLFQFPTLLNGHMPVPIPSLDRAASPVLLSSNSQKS
# How it was run: as §1
# FEV = biological target: T7, FEV (Homo sapiens, UniProt Q99581 1-238); details: protein: recombinant; tags: N-terminal GST; dsDNA, one strand shown
# T7 sequence: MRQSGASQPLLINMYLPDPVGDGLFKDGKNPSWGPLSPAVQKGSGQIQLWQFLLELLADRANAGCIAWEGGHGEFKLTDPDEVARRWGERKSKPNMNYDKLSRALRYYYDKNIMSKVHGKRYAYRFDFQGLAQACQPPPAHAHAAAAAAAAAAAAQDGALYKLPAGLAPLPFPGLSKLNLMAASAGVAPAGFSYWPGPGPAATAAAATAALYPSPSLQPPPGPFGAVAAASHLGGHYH
# How it was run: as §1
# ETV5 = ETV5 (Homo sapiens, UniProt P41161 1-510); details: protein: recombinant; tags: N-terminal GST; dsDNA, one strand shown
# Sequence of ETV5 (P41161 whole entry): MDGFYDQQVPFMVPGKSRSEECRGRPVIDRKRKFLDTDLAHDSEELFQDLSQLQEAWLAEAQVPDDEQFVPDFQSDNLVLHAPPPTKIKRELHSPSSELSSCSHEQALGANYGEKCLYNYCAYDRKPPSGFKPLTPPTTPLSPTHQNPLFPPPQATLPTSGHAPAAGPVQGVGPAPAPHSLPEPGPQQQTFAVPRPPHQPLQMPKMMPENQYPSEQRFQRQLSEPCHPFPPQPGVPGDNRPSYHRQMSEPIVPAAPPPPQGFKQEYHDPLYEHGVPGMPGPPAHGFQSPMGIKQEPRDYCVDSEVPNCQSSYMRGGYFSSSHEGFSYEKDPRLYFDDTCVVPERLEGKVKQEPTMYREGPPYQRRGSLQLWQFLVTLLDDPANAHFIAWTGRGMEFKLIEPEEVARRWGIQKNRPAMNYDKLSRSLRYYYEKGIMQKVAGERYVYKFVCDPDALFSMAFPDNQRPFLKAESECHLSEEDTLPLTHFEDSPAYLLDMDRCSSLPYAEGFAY
# How it was run: as §1
# HSF1 = HSF1 (Homo sapiens, UniProt Q00613 1-529); details: protein: recombinant; tags: N-terminal GST; chain copies: 3; dsDNA, one strand shown
# Sequence of HSF1 (Q00613 whole entry): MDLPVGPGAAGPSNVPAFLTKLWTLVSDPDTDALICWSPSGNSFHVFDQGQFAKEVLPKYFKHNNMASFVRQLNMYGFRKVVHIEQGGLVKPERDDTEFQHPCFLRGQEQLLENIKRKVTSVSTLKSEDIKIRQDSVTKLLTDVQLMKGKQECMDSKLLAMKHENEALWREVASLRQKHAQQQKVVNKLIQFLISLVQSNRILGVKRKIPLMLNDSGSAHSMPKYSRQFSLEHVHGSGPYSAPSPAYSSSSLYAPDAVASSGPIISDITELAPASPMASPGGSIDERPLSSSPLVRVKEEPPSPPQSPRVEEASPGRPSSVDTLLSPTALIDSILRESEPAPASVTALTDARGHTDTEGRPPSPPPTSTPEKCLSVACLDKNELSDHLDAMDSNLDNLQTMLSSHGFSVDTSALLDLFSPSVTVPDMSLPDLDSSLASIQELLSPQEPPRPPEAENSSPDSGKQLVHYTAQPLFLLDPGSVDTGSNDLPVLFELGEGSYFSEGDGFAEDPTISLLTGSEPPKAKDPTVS
# How it was run: as §1
# SPIC = biological target: T8, SPIC (Homo sapiens, UniProt Q8N5J4 1-248); details: protein: recombinant; tags: N-terminal GST; dsDNA, one strand shown
# T8 sequence: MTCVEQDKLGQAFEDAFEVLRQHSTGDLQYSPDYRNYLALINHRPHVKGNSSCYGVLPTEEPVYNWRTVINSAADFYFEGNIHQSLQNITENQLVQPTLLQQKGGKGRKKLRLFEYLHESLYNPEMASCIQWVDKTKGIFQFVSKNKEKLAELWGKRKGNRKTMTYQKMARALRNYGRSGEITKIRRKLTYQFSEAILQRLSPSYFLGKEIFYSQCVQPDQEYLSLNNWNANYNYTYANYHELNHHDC
# How it was run: as §1
# ELF4 = ELF4 (Homo sapiens, UniProt Q99607 1-663); details: protein: recombinant; tags: N-terminal GST; dsDNA, one strand shown
# Sequence of ELF4 (Q99607 whole entry): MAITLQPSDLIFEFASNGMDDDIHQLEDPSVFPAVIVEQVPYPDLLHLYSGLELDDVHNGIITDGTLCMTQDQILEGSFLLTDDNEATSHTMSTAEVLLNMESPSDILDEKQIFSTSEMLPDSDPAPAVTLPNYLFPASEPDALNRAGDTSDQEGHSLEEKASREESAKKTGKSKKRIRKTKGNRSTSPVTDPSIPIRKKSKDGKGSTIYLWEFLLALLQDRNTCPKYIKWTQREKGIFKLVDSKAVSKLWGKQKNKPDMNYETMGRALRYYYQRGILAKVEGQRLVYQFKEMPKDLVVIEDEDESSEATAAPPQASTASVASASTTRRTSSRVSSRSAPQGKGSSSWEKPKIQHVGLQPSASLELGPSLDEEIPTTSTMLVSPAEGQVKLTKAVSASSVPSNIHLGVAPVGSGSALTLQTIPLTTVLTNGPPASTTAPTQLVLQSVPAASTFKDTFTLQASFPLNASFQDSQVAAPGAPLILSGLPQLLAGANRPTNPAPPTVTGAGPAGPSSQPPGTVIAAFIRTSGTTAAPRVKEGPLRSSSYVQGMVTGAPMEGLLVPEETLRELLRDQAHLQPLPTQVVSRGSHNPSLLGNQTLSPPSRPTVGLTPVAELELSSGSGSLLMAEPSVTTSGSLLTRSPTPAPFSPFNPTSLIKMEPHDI
# How it was run: as §1
# ELK4 = biological target: T9, ELK4 (Homo sapiens, UniProt P28324-2 1-405); details: protein: recombinant; tags: N-terminal GST; dsDNA, one strand shown
# T9 sequence: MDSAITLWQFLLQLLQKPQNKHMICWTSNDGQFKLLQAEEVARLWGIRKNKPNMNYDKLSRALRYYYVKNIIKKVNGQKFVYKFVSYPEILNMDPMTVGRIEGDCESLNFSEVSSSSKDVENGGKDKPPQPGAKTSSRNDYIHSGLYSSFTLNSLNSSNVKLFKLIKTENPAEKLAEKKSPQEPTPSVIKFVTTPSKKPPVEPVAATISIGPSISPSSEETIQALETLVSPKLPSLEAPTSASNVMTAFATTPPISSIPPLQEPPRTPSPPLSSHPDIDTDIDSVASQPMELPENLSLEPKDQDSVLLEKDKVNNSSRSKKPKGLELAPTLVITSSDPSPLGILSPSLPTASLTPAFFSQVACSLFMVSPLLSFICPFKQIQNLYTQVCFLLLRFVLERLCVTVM
# How it was run: as §1
# ETV2 = biological target: T10, ETV2 (Homo sapiens, UniProt O00321 1-342); details: protein: recombinant; tags: N-terminal GST; dsDNA, one strand shown
# T10 sequence: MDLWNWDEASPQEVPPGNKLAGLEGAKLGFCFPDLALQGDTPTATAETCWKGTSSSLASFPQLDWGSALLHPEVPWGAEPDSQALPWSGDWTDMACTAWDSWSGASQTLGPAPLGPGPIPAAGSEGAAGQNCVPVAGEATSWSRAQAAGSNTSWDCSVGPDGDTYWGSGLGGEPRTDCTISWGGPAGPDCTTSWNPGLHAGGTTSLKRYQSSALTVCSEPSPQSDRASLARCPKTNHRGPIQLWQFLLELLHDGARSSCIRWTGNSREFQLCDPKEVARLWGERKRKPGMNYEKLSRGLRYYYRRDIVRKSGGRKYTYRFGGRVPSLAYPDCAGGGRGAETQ
# How it was run: as §1
# ELF3 = biological target: T11, ELF3 (Homo sapiens, UniProt P78545 1-371); details: protein: recombinant; tags: N-terminal GST; dsDNA, one strand shown
# T11 sequence: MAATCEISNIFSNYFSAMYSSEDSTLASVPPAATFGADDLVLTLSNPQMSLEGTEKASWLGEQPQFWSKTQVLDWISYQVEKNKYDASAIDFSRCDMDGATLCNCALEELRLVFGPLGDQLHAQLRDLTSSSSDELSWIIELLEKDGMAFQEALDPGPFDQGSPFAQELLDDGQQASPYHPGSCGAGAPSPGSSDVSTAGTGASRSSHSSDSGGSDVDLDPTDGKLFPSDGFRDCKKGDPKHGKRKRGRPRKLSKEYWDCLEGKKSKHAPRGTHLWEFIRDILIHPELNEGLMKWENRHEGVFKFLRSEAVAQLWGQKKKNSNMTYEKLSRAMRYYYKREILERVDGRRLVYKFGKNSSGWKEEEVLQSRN
# How it was run: as §1
# CRX = CRX (Homo sapiens, UniProt O43186 1-299); details: protein: recombinant; tags: N-terminal GST; dsDNA, one strand shown
# Sequence of CRX (O43186 whole entry): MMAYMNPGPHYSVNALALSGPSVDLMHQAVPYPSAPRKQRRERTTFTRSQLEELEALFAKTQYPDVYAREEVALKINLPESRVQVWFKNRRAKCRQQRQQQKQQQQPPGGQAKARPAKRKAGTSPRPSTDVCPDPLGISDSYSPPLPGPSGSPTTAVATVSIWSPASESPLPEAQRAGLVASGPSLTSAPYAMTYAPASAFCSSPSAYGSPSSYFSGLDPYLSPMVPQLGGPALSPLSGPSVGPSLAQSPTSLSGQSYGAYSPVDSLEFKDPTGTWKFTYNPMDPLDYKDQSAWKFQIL
# How it was run: as §1
# ETV1 = ETV1 (Homo sapiens, UniProt P50549 1-477); details: protein: recombinant; tags: N-terminal GST; dsDNA, one strand shown
# Sequence of ETV1 (P50549 whole entry): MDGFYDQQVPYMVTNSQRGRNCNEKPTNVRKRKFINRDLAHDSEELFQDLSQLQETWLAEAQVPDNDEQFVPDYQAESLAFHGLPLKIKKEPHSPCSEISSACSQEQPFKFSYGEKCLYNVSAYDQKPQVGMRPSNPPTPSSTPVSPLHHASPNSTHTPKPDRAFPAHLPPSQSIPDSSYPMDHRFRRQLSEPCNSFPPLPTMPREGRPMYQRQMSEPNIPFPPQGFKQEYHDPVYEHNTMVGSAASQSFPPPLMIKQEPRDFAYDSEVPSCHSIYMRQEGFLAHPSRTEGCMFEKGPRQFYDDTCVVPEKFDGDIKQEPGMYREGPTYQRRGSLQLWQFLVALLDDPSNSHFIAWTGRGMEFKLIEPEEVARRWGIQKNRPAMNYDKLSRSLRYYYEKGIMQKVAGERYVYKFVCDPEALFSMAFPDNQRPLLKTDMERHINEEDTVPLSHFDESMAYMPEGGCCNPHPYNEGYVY
# How it was run: as §1
sequence,measurement,setting,value
TGATGC,binding signal,FLI1,"1.49 fold enrichment (6-mer frequency, TF over GST control)"
same,binding signal,ELK1,"1.63 fold enrichment (6-mer frequency, TF over GST control)"
same,binding signal,GABPA,"1.65 fold enrichment (6-mer frequency, TF over GST control)"
same,binding signal,ERG,"1.4 fold enrichment (6-mer frequency, TF over GST control)"
same,binding signal,ELF1,"1.64 fold enrichment (6-mer frequency, TF over GST control)"
same,binding signal,EHF,"1.58 fold enrichment (6-mer frequency, TF over GST control)"
same,binding signal,SPI1,"1.42 fold enrichment (6-mer frequency, TF over GST control)"
same,binding signal,SPIB,"1.47 fold enrichment (6-mer frequency, TF over GST control)"
same,binding signal,ELK3,"1.72 fold enrichment (6-mer frequency, TF over GST control)"
same,binding signal,FEV,"1.44 fold enrichment (6-mer frequency, TF over GST control)"
same,binding signal,ETV5,"1.49 fold enrichment (6-mer frequency, TF over GST control)"
same,binding signal,HSF1,"1.27 fold enrichment (6-mer frequency, TF over GST control)"
same,binding signal,SPIC,"1.72 fold enrichment (6-mer frequency, TF over GST control)"
same,binding signal,ELF4,"1.66 fold enrichment (6-mer frequency, TF over GST control)"
same,binding signal,ELK4,"1.6 fold enrichment (6-mer frequency, TF over GST control)"
same,binding signal,ETV2,"1.49 fold enrichment (6-mer frequency, TF over GST control)"
same,binding signal,ELF3,"1.71 fold enrichment (6-mer frequency, TF over GST control)"
same,binding signal,CRX,"1.34 fold enrichment (6-mer frequency, TF over GST control)"
same,binding signal,ETV1,"1.55 fold enrichment (6-mer frequency, TF over GST control)"
